Laboratory results reported in PubChem BioAssay (EPA / NIEHS).
Inconclusive results are not listed. Active and inactive are the calls of the source. Rule for the calls, unless noted: active = hit-call score of the fitted dose curve at least 0.9, where 1 is the maximum; inconclusive = response in the unintended direction; inactive = score below 0.9.

Columns and labels:
[1] = ATG_TAL_CIS: Attagene CIS-FACTORIAL HepG2 Assay for human TAL Basal Promoter (AID 2282966; active = hit-call score of the fitted dose curve at least 0.9, where 1 is the maximum; inactive = score below 0.9;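 note: background control endpoint measuring basal TAL promoter reporter mRNA not a specific factor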); conditions: HepG2 Attagene cis-factorial TAL promoter reporter; actives raise or lower the signal
Procedure, shortened: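 Readout: reporter mRNA, fluorescence by CE. System: HepG2, transient multi-reporter transfection, endogenous TF activity. Exposure: 24 h. Analysis: bidirectional, DMSO-normalized; background control.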

[2] = ATG_TGFb_CIS: Attagene CIS-FACTORIAL HepG2 Assay for human Transforming Growth Factor (TGF) (AID 2282967; active = hit-call score of the fitted dose curve at least 0.9, where 1 is the maximum; inactive = score below 0.9); conditions: HepG2 Attagene CIS TGFb reporter, mRNA transcription; actives raise or lower the signal
Procedure, shortened: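 HepG2 cells transiently transfected with cis-promoter-driven multiplexed reporter units; 24 h compound exposure. Reporter mRNA measured by RT-PCR, 6-FAM labeling, HpaI digestion and capillary electrophoresis; bidirectional fit versus DMSO baseline.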

[3] = molecular target: X-box-binding protein 1 (Homo sapiens) (UniProt P17861); assay: ATG_Xbp1_CIS: Attagene CIS-FACTORIAL HepG2 Assay for human X-box Binding Protein 1 (XBP1) (AID 2282972; active = hit-call score of the fitted dose curve at least 0.9, where 1 is the maximum; inactive = score below 0.9); conditions: HepG2 XBP1 cis-element reporter, Attagene multiplex; actives raise or lower the signal
Procedure, shortened: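 Fluorescence-labelled cDNA fragments from reporter transcripts, separated by capillary electrophoresis, give the signal. Source: HepG2 cells transfected with promoter-driven reporter units, harvested 24 h post-dose. DMSO served as reference for bidirectional curve fitting.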

[4] = ATG_M_19_TRANS: Attagene TRANS-FACTORIAL HepG2 Assay for M19 Transcription Factor (Internal Marker) (AID 2282974); conditions: HepG2 Attagene TRANS-FACTORIAL M19 internal marker reporter
Procedure, shortened: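 HepG2 cells transiently transfected with multiple GAL4-UAS reporter transcription units were exposed to chemicals for 24 h. Reporter mRNA was read by RT-PCR, 6-FAM primer extension, HpaI digestion and capillary electrophoresis; gain of signal fitted relative to DMSO.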

[5] = molecular target: Bile acid receptor (Homo sapiens) (UniProt Q96RI1); assay: ATG_FXR_TRANS: Attagene TRANS-FACTORIAL HepG2 Assay for Farnesoid X Receptor (FXR) (AID 2282979); conditions: HepG2 Attagene TRANS FXR-GAL4 reporter transcription;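 note: hits raise reporter mRNA above DMSO so AC50 marks FXR activation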
Procedure, shortened: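 Chimeric FXR-GAL4 activity in transiently transfected human HepG2 liver cells is scored as induction of reporter mRNA after 24 h of dosing. Detection uses RT-PCR with fluorescent labelling and capillary electrophoresis, with DMSO serving as baseline.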

[6] = molecular target: Nuclear receptor subfamily 4 group A member 2 (Homo sapiens) (UniProt P43354); assay: ATG_NURR1_TRANS: Attagene TRANS-FACTORIAL HepG2 Assay for human Nuclear Receptor Related Protein 1 (NURR1) (AID 2282985); conditions: HepG2 Attagene TRANS reporter, mRNA readout
Procedure, shortened: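 HepG2 cells transiently transfected with NURR1-Gal4 chimera and GAL4-UAS reporter units; after 24 hr compound exposure, reporter mRNA quantified by RT-PCR and capillary electrophoresis; gain of signal fitted against DMSO.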

[7] = molecular target: Transcriptional activator Myb (Homo sapiens) (UniProt P10242); assay: ATG_Myb_CIS: Attagene CIS-FACTORIAL HepG2 Assay for human Myeloblastosis (Myb) Proto-Oncogene Transcription Factor (AID 2282986; active = hit-call score of the fitted dose curve at least 0.9, where 1 is the maximum; inactive = score below 0.9); conditions: HepG2 Attagene CIS-FACTORIAL Myb reporter transcription; actives raise or lower the signal
Procedure, shortened: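 HepG2 cells were transiently transfected with cis-regulated multiple reporter transcription units reflecting endogenous Myb activity, then exposed to compound for 24 hours. Reporter mRNA was measured by RT-PCR with capillary electrophoresis; bidirectional fitting versus DMSO baseline.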

[8] = molecular target: Nuclear respiratory factor 1 (Homo sapiens) (UniProt Q16656); assay: ATG_NRF1_CIS: Attagene CIS-FACTORIAL HepG2 Assay for human Nuclear Respiratory Factor 1 (NRF1) Orphan Gene (AID 2282987; active = hit-call score of the fitted dose curve at least 0.9, where 1 is the maximum; inactive = score below 0.9); conditions: HepG2 NRF1 cis-element reporter, Attagene multiplex; actives raise or lower the signal
Procedure, shortened: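 HepG2 cells transiently transfected with multiple reporter transcription units under cis-regulatory promoter control, so endogenous transcription-factor activity is read. After 24 h compound exposure, reporter mRNA quantified by RT-PCR, fluorescent labelling, HpaI digestion and capillary electrophoresis; bidirectional fitting versus DMSO.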

[9] = molecular target: Hepatocyte nuclear factor 4-alpha (Homo sapiens) (UniProt P41235); assay: ATG_HNF4a_TRANS: Attagene TRANS-FACTORIAL HepG2 Assay for human Hepatocyte Nuclear Factor 4 alpha (HNF4a) (AID 2282982); conditions: HepG2 HNF4a transactivation reporter, mRNA readout
Procedure, shortened: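 HepG2 cells transiently transfected with HNF4a-Gal4 chimera and GAL4-UAS reporter units, dosed for 24 h. Reporter mRNA measured by RT-PCR, fluorescent primer extension and capillary electrophoresis; gain-of-signal fitted relative to DMSO.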

[10] = molecular target: Estrogen receptor (Homo sapiens) (UniProt P03372); assay: ATG_ERa_TRANS: Attagene TRANS-FACTORIAL HepG2 Assay for human Estrogen Receptor alpha (ERa) (AID 2282970); conditions: HepG2 Attagene TRANS ERa GAL4 reporter, mRNA
Procedure, shortened: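 Transactivation via ERa-Gal4 chimera in HepG2; 24 hour incubation; reporter mRNA detected by fluorescence RT-PCR and capillary electrophoresis.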

[11] = molecular target: Oxysterols receptor LXR-alpha (Homo sapiens) (UniProt Q13133); assay: ATG_LXRa_TRANS: Attagene TRANS-FACTORIAL HepG2 Assay for human Liver X Receptor alpha (LXRa) (AID 2282980); conditions: HepG2 Attagene TRANS reporter, LXRa transactivation
Procedure, shortened: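 Transient HepG2 transfectants, 24 h dosing, RT-PCR/CE mRNA reporter quantitation; gain-of-signal vs DMSO.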

[12] = molecular target: Oxysterols receptor LXR-beta (Homo sapiens) (UniProt P55055); assay: ATG_LXRb_TRANS: Attagene TRANS-FACTORIAL HepG2 Assay for human Liver X Receptor beta (LXRb) (AID 2282981); conditions: HepG2 Attagene TRANS GAL4-LXRb reporter, mRNA
Procedure, shortened: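 HepG2 cells transiently transfected with GAL4-UAS reporter units for chimeric NR-Gal4 proteins, dosed for 24 h. Reporter transcripts measured by RT-PCR and capillary electrophoresis; gain-of-signal fitting relative to DMSO.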

[13] = ATG_M_06_TRANS: Attagene TRANS-FACTORIAL HepG2 Assay for M06 Transcription Factor (Internal Marker) (AID 2282983); conditions: HepG2 Attagene TRANS M06 internal marker reporter;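 note: reporter transcript level by RT-PCR then capillary electrophoresis fluorescence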
Procedure, shortened: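 Measured by capillary electrophoresis of fluorescently labelled RT-PCR products, this endpoint reflects reporter mRNA in HepG2 cells harbouring exogenous NR-GAL4 reporter constructs after 24 h exposure, with DMSO as baseline.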

[14] = ATG_M_32_TRANS: Attagene TRANS-FACTORIAL HepG2 Assay for M32 Transcription Factor (Internal Marker) (AID 2282984); conditions: HepG2 Attagene TRANS M32 internal marker reporter;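 note: transcript level of a background control reporter unit measured by RT-PCR and capillary electrophoresis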
Procedure, shortened: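 HepG2 cells transiently transfected with GAL4-UAS reporter units, dosed for 24 hours. Reporter mRNA quantified by RT-PCR, 6-FAM labelling, HpaI digestion and capillary electrophoresis; internal-marker signal fitted upward relative to DMSO.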

[15] = molecular target: Nuclear receptor subfamily 1 group I member 3 (Homo sapiens) (UniProt Q14994); assay: ATG_CAR_TRANS: Attagene TRANS-FACTORIAL HepG2 Assay for human Constitutive Androstane Receptor (CAR) (AID 2282969); conditions: HepG2 Attagene TRANS-FACTORIAL CAR reporter;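 note: activators raise reporter mRNA above DMSO so AC50 marks induction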
Procedure, shortened: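 HepG2 cells transiently transfected with GAL4-UAS reporter units; TRANS format reads activity of exogenous chimeric NR-Gal4 protein. After 24 h dosing, reporter mRNA quantified by RT-PCR, 6-FAM labelling and capillary electrophoresis; gain of signal fitted against DMSO.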

[16] = molecular target: Steroid hormone receptor ERR1 (Homo sapiens) (UniProt P11474); assay: ATG_ERRa_TRANS: Attagene TRANS-FACTORIAL HepG2 Assay for human Estrogen-Related Receptor alpha (ERRa) (AID 2282971); conditions: HepG2 Attagene TRANS reporter, ERRa transactivation
Procedure, shortened: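 HepG2 cells were transiently transfected with multiple GAL4-UAS reporter units, then dosed with compound for 24 h. Total RNA was reverse-transcribed, reporter cDNA PCR-amplified and fluorescently labelled, and fragments resolved by capillary electrophoresis; induction was compared with DMSO.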

[17] = ATG_GAL4_TRANS: Attagene TRANS-FACTORIAL HepG2 Assay for GAL4 (Internal Marker) (AID 2282976); conditions: HepG2 Attagene TRANS GAL4 internal marker reporter
Procedure, shortened: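 Fluorescence from capillary electrophoresis of labelled RT-PCR products quantifies reporter mRNA induction after 24 h dosing of HepG2 cells carrying transfected GAL4-UAS reporter transcription units. Vehicle DMSO serves as baseline.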

[18] = molecular target: Glucocorticoid receptor (Homo sapiens) (UniProt P04150); assay: ATG_GR_TRANS: Attagene TRANS-FACTORIAL HepG2 Assay for human Glucocorticoid Receptor (GR) (AID 2282978); conditions: HepG2 Attagene TRANS GR reporter, mRNA transcription;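 note: activators score as hits since higher reporter transcript over DMSO is fitted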
Procedure, shortened: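 HepG2 cells transiently transfected with multiplexed reporter units in which chimeric NR-GAL4 proteins drive GAL4-UAS reporters; 24 h compound exposure. Reporter mRNA measured by RT-PCR, 6-FAM labelling, HpaI digestion and capillary electrophoresis; gain-of-signal fitted versus DMSO.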

[19] = molecular target: Estrogen-related receptor gamma (Homo sapiens) (UniProt P62508); assay: ATG_ERRg_TRANS: Attagene TRANS-FACTORIAL HepG2 Assay for human Estrogen-Related Receptor gamma (ERRg) (AID 2282977); conditions: HepG2 Attagene TRANS reporter, ERRg transactivation;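 note: hits increase reporter signal over DMSO so potencies reflect activators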
Procedure, shortened: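 HepG2 cells transiently transfected with multiplexed GAL4-UAS reporter units driven by chimeric NR-Gal4 proteins; 24 h exposure. Reporter mRNA quantified by RT-PCR, fluorescent labelling, HpaI digestion and capillary electrophoresis; gain of signal vs DMSO.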

Measured: AC50

Sequence of Nuclear receptor subfamily 4 group A member 2 (Homo sapiens) (P43354 whole entry, looked up, the tested form may be a part): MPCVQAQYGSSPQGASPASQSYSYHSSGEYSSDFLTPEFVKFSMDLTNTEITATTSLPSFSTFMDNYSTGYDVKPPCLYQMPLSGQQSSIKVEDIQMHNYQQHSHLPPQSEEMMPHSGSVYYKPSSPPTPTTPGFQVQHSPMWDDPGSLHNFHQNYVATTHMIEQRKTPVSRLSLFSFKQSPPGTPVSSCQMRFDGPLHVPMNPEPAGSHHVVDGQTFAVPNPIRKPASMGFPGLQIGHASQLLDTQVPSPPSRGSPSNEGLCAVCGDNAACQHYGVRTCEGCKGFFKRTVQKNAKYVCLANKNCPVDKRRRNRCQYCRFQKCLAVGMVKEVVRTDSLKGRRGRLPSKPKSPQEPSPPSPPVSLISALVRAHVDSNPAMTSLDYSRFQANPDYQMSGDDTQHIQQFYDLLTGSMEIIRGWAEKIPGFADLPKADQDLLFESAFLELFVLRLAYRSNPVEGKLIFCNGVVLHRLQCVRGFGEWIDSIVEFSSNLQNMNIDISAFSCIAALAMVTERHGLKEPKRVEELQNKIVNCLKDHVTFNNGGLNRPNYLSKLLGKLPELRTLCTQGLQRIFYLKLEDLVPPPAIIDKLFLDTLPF
Sequence of X-box-binding protein 1 (Homo sapiens) (P17861 whole entry, looked up, the tested form may be a part): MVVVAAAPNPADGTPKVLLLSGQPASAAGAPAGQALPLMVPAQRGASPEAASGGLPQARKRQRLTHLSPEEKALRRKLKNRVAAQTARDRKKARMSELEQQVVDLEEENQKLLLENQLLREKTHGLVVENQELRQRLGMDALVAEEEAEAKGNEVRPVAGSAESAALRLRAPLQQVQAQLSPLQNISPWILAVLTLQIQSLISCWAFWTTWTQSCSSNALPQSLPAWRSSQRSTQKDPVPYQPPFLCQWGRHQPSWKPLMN
Sequence of Hepatocyte nuclear factor 4-alpha (Homo sapiens) (P41235 whole entry, looked up, the tested form may be a part): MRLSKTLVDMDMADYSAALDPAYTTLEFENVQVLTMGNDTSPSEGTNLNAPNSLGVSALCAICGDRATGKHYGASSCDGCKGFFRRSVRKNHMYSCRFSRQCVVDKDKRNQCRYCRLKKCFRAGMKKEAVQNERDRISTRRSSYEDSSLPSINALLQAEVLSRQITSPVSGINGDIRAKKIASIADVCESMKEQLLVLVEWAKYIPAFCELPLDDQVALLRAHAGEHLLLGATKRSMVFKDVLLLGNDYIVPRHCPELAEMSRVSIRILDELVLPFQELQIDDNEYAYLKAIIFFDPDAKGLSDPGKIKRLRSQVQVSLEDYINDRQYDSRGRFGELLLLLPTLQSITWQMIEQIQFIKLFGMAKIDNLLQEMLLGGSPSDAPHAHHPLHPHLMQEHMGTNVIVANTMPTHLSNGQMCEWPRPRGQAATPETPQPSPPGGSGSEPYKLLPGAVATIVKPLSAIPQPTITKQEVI
Sequence of Bile acid receptor (Homo sapiens) (Q96RI1 whole entry, looked up, the tested form may be a part): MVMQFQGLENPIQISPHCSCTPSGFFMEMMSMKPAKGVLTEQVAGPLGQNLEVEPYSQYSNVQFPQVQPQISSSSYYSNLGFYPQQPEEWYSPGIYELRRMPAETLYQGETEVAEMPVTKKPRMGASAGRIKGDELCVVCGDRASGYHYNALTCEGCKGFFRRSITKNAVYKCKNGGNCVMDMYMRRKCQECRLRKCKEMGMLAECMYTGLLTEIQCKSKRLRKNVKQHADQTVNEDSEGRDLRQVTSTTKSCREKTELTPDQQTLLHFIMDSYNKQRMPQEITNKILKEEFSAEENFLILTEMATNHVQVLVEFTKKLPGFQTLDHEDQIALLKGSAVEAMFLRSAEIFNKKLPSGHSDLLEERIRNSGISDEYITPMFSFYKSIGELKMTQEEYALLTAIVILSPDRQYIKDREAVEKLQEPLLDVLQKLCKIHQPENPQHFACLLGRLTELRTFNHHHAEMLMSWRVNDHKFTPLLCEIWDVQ
Sequence of Nuclear respiratory factor 1 (Homo sapiens) (Q16656 whole entry, looked up): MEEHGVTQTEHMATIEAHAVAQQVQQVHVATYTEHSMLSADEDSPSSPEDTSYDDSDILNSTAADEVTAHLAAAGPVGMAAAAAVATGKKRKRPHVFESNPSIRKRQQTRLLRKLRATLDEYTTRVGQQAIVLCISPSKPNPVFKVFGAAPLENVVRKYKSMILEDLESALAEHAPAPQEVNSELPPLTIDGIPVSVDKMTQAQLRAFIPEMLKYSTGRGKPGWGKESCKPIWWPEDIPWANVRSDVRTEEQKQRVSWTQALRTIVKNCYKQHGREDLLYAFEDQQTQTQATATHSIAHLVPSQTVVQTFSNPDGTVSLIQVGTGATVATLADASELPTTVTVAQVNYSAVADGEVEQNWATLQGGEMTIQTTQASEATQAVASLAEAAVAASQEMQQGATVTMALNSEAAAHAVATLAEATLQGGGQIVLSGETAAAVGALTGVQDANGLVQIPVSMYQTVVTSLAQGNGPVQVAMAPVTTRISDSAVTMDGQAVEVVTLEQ
Sequence of Glucocorticoid receptor (Homo sapiens) (P04150 whole entry, looked up, the tested form may be a part): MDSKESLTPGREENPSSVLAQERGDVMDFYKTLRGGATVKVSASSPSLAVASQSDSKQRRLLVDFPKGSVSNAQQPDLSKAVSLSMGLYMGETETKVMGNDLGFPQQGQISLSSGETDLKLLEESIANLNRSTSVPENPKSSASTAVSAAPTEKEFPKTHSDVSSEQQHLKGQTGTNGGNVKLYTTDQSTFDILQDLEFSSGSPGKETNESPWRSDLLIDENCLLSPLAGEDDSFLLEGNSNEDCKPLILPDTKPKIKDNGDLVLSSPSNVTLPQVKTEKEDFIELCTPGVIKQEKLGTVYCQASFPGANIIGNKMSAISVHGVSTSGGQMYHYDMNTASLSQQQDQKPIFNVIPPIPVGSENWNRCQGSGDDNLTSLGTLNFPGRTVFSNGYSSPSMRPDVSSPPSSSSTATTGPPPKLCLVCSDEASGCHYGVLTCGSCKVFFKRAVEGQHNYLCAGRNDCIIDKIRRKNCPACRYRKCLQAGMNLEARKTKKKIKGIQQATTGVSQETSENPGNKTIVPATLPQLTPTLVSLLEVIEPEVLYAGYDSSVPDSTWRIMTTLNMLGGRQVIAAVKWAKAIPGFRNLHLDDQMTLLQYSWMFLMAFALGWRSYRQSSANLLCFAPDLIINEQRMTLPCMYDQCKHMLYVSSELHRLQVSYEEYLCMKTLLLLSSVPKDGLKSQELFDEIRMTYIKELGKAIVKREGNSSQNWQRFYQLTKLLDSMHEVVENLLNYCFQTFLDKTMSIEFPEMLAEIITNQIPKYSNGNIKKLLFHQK
Sequence of Oxysterols receptor LXR-alpha (Homo sapiens) (Q13133 whole entry, looked up): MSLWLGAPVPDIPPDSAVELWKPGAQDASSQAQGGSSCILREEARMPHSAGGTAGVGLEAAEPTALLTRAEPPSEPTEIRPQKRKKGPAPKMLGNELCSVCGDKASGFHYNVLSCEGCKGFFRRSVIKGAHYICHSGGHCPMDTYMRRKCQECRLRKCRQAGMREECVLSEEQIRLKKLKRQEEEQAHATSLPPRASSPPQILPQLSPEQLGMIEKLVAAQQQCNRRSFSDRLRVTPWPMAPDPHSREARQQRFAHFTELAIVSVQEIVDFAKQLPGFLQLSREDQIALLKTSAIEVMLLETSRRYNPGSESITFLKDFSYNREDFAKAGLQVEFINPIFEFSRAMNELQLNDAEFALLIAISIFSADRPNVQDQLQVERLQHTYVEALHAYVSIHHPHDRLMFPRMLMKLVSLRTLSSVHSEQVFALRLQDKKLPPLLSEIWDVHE
Sequence of Nuclear receptor subfamily 1 group I member 3 (Homo sapiens) (Q14994 whole entry, looked up, the tested form may be a part): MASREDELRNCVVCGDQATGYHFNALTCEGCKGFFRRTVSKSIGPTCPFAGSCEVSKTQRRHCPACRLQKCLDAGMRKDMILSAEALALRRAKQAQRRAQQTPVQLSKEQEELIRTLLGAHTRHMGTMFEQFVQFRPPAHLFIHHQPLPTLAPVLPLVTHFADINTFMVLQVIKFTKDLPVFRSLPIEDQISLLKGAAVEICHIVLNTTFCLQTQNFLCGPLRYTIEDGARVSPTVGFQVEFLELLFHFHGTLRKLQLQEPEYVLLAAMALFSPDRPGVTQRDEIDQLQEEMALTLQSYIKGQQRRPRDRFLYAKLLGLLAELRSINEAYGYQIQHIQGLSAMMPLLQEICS
Sequence of Oxysterols receptor LXR-beta (Homo sapiens) (P55055 whole entry, looked up, the tested form may be a part): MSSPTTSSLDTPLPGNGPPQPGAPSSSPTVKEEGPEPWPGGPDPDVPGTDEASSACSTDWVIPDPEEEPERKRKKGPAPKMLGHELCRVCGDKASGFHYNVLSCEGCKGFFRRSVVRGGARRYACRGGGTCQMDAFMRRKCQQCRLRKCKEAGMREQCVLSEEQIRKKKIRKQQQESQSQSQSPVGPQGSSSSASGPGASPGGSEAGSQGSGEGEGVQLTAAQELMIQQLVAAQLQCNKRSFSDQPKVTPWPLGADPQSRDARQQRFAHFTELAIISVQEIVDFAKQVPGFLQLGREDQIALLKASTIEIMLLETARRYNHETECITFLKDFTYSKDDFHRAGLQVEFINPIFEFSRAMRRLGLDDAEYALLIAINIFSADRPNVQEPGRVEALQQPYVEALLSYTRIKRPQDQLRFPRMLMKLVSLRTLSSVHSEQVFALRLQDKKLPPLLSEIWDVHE
Sequence of Steroid hormone receptor ERR1 (Homo sapiens) (P11474 whole entry, looked up, the tested form may be a part): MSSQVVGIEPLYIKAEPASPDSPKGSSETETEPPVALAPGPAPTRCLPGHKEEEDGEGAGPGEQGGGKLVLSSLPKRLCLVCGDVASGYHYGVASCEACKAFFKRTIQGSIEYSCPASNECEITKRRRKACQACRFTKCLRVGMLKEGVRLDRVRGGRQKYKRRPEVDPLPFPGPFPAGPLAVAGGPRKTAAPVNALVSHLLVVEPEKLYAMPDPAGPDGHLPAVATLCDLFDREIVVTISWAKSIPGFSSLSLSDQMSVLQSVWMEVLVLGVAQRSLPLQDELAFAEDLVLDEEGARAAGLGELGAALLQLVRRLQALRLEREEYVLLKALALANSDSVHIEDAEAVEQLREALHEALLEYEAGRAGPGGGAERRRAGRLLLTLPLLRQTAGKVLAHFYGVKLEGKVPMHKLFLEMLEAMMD

CC/C=C\CCOC(=O)CC
inactive: [1] | [2] | [3] | [4] | [5] | [6] | [7] | [8]

CCCCCCCCCC(=O)OC
inactive: [1] | [2] | [3] | [4] | [9] | [7]

O=CN1CCOCC1
not listed: [5] | [6] | [15] | [16] | [17] | [18] | [19]
inactive: all other assays above

CS(=O)(=O)c1ccc(C2=C(c3ccccc3)C(=O)OC2)cc1
not listed: [5] | [6] | [10] | [11] | [13] | [19]
inactive: all other assays above

O=c1c(O)c(-c2ccc(O)cc2)oc2cc(O)cc(O)c12
not listed: [4] | [5] | [8] | [10] | [16] | [17] | [18]
inactive: all other assays above

NC(=S)NNC(N)=S
not listed: [6] | [10] | [11] | [13] | [15] | [16] | [19]
inactive: all other assays above

O=C(O)c1ccc(O)cc1
not listed: [10] | [12] | [17] | [18] | [19]
inactive: all other assays above

CC1(C)C(=O)N(Cl)C(=O)N1Br
not listed: [10] | [12] | [13] | [16] | [17] | [19]
inactive: all other assays above

Cc1[nH]c(=O)c(C#N)cc1-c1ccncc1
inactive: [1] | [2] | [10] | [3] | [12] | [13] | [7] | [8]

IC(I)I
not listed: [9] | [10] | [13] | [15] | [17] | [19]
inactive: all other assays above

CCCCCCCC(=O)OCC(O)CO (stereo unspecified)
not listed: [5] | [10] | [11] | [13] | [14] | [17] | [19]
inactive: all other assays above

Nc1ccc2c(O)cc(S(=O)(=O)O)cc2c1
inactive: [1] | [2] | [15] | [3] | [11] | [9] | [13] | [6] | [7] | [8]

CCCCCCC(=O)c1ccccc1
inactive: [1] | [2] | [15] | [3] | [4] | [5] | [7] | [8]

CCOc1ccc(NC(=O)CC(C)O)cc1 (stereo unspecified)
inactive: [1] | [3] | [4] | [9] | [6] | [7] | [8]
active: [2] 97.5 nM

N#Cc1cscn1
not listed: [4] | [10] | [12] | [14] | [16] | [18] | [19]
inactive: all other assays above
